The record followed here is PubChem BioAssay (Tox21).

In assay [1] the target is Aryl hydrocarbon receptor (Homo sapiens) (UniProt P35869). As to the kind of experiment: qHTS assay to identify small molecule that activate the aryl hydrocarbon receptor (AhR) signaling pathway (AID 743085).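 For activation: HG2L7.5c1 human HepG2 liver cells with stably integrated DRE-driven firefly reporter; series mostly up to about 70 µM.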 Note: nearly all actives have a fitted effect of over 15% in size. Note: potency is the fitted concentration of half-maximal effect. In outline: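 AhR agonist activity is inferred from enhanced light output of a DRE-controlled firefly luciferase reporter in HepG2 cells, measured with ONE-Glo following 24 h treatment at 37C.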
Chain of Aryl hydrocarbon receptor (Homo sapiens) (P35869 whole entry, looked up): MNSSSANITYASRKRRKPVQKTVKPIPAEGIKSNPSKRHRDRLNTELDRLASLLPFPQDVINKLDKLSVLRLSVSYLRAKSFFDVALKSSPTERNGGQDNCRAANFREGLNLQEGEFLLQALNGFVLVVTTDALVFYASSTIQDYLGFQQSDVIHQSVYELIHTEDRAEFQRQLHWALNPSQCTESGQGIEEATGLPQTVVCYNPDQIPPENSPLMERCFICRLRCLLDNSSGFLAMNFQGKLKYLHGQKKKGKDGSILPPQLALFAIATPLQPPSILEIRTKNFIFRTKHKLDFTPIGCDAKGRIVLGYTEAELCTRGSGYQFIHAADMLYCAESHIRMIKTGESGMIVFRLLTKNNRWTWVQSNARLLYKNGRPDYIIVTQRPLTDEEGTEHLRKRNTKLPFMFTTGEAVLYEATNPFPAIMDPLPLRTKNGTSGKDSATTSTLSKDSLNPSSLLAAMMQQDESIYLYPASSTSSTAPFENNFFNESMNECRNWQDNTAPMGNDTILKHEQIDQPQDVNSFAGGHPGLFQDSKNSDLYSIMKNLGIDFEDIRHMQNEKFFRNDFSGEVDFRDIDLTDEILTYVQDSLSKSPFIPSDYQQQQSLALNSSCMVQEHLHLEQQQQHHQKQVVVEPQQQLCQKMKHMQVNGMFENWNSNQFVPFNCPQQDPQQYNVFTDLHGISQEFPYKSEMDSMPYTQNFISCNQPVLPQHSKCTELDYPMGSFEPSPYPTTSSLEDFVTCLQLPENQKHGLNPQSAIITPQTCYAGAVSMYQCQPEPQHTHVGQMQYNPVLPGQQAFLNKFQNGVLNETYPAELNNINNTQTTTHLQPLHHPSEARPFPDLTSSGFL
(Quantitative high-throughput screening tests each substance at several concentrations.)

Assay [2] can be described thus: qHTS assay to identify small molecule that activate the aryl hydrocarbon receptor (AhR) signaling pathway - cell viability counter screen (AID 743086).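 Note: HepG2 liver cells carrying the AhR DRE luciferase reporter; series mostly up to about 70 µM; nearly all actives have a fitted effect of over 45% in size.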 The gist of the method:
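HepG2-AhR-luc (HG2L7.5c1) cells, 4000/well, were preincubated 5 h at 37C, exposed to compound in qHTS format for 24 hr at 37C, then given CellTiter-Fluor for 30 min; viability was read as fluorescence in the reporter wells.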

Assay [3] is described as follows: qHTS assay to identify small molecule antagonists of the peroxisome proliferator-activated receptor gamma (PPARg) signaling pathway - cell viability counter screen (AID 743194). Note: nearly all actives have a fitted effect of over 55% in size. The gist of the method: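 PPARg-UAS-bla HEK293H cells were plated, rested 5 h at 37 C, then treated with compounds plus rosiglitazone (50 nM final) for 17 h at 37 C; viability was then read by CellTiter-Glo luminescence after 30 min at room temperature.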

Assay [4] can be described thus: qHTS assay for small molecule agonists of the antioxidant response element (ARE) signaling pathway (AID 743202; active = well fitted activation curve with a large enough effect in the signal ratio in the repeat runs, not every such curve was filed as active; the % refers to the signal ratio; note: potency is the fitted concentration of half-maximal effect). The gist of the method: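 Compounds delivered in DMSO to ARE-bla HepG2 cells (2,000 cells/well, pre-incubated 5 h) and left 16 h at 37 C. LiveBLAzer B/G FRET substrate then added for 2 h at RT before fluorescence reading.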
Assay [5] in a line: qHTS assay for small molecule agonists of the antioxidant response element (ARE) signaling pathway - cell viability counter screen (AID 743203; calls by dose curve; note: nearly all actives have a fitted effect of over 55% in size). The gist of the method: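 CellSensor ARE-bla HepG2 cells, 2,000 per well, rested 5 hrs at 37C/5% CO2, then exposed to compound in DMSO for 16 hrs; viability read as CellTiter-Glo luminescence after 30 min at room temperature, in the reporter wells.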

Assay [6] is described as follows: qHTS assay for small molecule activators of the heat shock response signaling pathway - cell viability counter screen (AID 743209). Note: nearly all actives have a fitted effect of over 50% in size. The gist of the method:
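CellSensor HSE-bla HeLa cells, plated overnight at 37 C/5% CO2, were exposed to compounds in DMSO for 5 h at 37 C. Viability was then read in the same wells by CellTiter-Glo luminescence after 30 min at room temperature.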

Assay [7] is described as follows: qHTS assay for small molecule activators of the heat shock response signaling pathway (AID 743210; active = well fitted activation curve with a large enough effect in the signal ratio in the repeat runs, with a control signal flat, not every such curve was filed as active; the % refers to the signal ratio;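 note: HeLa cells with beta-lactamase reporter driven by heat shock elements; series mostly up to about 63 µM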). In outline: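 Reporter gene assay: HeLa cells stably bearing an HSE-bla construct, compound treatment 5 h at 37 C, LiveBLAzer substrate 2.5 h at RT, fluorescence intensity.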
Assay [8] in a line: qHTS assay to identify small molecule agonists of the peroxisome proliferator-activated receptor delta (PPARd) signaling pathway - cell viability counter screen (AID 743211). Note: nearly all actives have a fitted effect of over 55% in size. The gist of the method:
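qHTS cell viability: PPARd-bla HEK293H; 17 h cpd, 37C; CellTiter-Glo, luminescence at 30 min RT.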

Assay [9] addresses Peroxisome proliferator-activated receptor delta (Homo sapiens) (UniProt Q03181). As to the kind of experiment: qHTS assay to identify small molecule agonists of the peroxisome proliferator-activated receptor delta (PPARd) signaling pathway (AID 743212; calls by dose curve). The gist of the method:
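A PPARd-bla HEK293H line with beta-lactamase under an Upstream Activator Sequence is treated with compounds at 37 C. Substrate loading for 2 h at room temperature precedes the fluorescence measurement.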

Assay [10] is described as follows: qHTS assay to identify small molecule antagonists of the peroxisome proliferator-activated receptor delta (PPARd) signaling pathway - cell viability counter screen (AID 743213). Note: nearly all actives have a fitted effect of over 50% in size. In outline:
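HEK293H PPARd UAS-bla cells, 5 h pre-incubation, compound + L165041 300 nM final, 17 h 37 C; B/G FRET substrate 2 h RT; then CellTiter-Glo 30 min RT, luminescence.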

Assay [11] deals with Peroxisome proliferator-activated receptor delta (Homo sapiens) (UniProt Q03181). As to the kind of experiment: qHTS assay to identify small molecule antagonists of the peroxisome proliferator-activated receptor delta (PPARd) signaling pathway (AID 743215; active = well fitted inhibition curve with a large enough effect in the signal ratio in the repeat runs, not every such curve was filed as active; the % refers to the signal ratio;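 note: cells stimulated with agonist L165041 at 300 nM final during compound exposure; series mostly up to about 62 µM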). In outline: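 PPARd UAS-bla HEK293H cells were pre-incubated 5 h at 37 C, then given test compounds in DMSO plus agonist L165041 (300 nM final). After 17 h at 37 C, beta-lactamase FRET substrate was added; fluorescence read after 2 h at room temperature.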
Chain of Peroxisome proliferator-activated receptor delta (Homo sapiens) (Q03181 whole entry, looked up): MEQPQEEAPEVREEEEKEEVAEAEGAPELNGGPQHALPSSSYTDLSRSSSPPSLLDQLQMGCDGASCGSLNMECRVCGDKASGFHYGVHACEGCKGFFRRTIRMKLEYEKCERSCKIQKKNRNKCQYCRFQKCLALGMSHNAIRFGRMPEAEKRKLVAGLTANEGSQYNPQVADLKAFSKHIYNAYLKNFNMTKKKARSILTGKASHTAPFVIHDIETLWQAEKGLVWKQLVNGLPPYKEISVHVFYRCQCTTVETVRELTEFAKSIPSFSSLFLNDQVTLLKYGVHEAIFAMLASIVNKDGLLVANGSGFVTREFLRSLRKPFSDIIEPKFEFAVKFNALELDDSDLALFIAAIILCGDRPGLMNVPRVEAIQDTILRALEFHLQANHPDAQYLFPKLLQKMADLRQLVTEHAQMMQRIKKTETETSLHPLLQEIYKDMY

Assay [12] in a line: qHTS assay to identify small molecule agonists of the farnesoid-X-receptor (FXR) signaling pathway - cell viability counter screen (AID 743218). Note: nearly all actives have a fitted effect of over 45% in size. The gist of the method:
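FXR-UAS-bla HEK 293T cells, plated 5 h at 37 C, were exposed to compounds for 16 h at 37 C. CellTiter-Glo was then added to the same wells as the bla readout; luminescence read after 30 min at room temperature.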

Assay [13] is described as follows: qHTS assay to identify small molecule antagonists of the farnesoid-X-receptor (FXR) signaling pathway - cell viability counter screen (AID 743221; active = well fitted cell-killing curve with a large enough effect in the repeat runs, not every such curve was filed as active; note: nearly all actives have a fitted effect of over 50% in size). The gist of the method:
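After a 5 h settling period, FXR-bla HEK 293T cells receive compound and chenodeoxycholic acid (50 uM final) and incubate 16 h at 37 C; CellTiter-Glo luminescence, read after 30 min at room temperature, reports cell viability.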

Assay [14] can be described thus: qHTS assay to identify small molecule agonists of the vitamin D receptor (VDR) signaling pathway - cell viability counter screen (AID 743224). Note: series mostly up to about 63 µM; nearly all actives have a fitted effect of over 50% in size. In outline:
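VDR-bla cells were preincubated 4 h at 37C/5% CO2, then exposed to compounds for 16 h. After the 2 h room-temperature bla FRET read, CellTiter-Glo was added to the same wells and luminescence read after 30 min.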

Assay [15] deals with Peroxisome proliferator-activated receptor gamma (Homo sapiens) (UniProt P37231). As to the kind of experiment: qHTS assay to identify small molecule agonists of the peroxisome proliferator-activated receptor gamma (PPARg) signaling pathway (AID 743094; active = well fitted activation curve with a large enough effect in the signal ratio in the repeat runs, not every such curve was filed as active; the % refers to the signal ratio). In outline: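 GeneBLAzer PPARg UAS-bla HEK293H cells carrying a stably integrated beta-lactamase reporter were pre-incubated 5 h at 37C, then exposed to compounds in DMSO for 17 h at 37C; LiveBLAzer B/G FRET substrate was added for 1 h at room temperature and fluorescence read.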
Chain of Peroxisome proliferator-activated receptor gamma (Homo sapiens) (P37231 whole entry, looked up): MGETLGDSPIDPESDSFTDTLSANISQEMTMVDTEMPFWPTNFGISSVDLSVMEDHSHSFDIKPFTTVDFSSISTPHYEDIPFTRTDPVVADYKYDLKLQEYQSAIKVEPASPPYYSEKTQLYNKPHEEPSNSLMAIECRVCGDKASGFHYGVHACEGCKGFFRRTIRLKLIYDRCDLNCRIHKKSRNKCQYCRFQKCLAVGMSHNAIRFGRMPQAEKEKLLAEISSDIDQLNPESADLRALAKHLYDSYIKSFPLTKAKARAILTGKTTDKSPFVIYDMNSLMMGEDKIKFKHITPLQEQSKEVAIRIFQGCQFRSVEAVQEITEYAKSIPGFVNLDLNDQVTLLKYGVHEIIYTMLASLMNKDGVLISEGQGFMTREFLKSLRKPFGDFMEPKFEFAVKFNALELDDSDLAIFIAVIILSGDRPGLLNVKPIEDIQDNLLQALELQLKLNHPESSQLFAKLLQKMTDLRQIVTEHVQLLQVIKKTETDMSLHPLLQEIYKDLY

The target of assay [16] is Vitamin D3 receptor (Homo sapiens) (UniProt P11473). As to the kind of experiment: qHTS assay to identify small molecule agonists of the vitamin D receptor (VDR) signaling pathway (AID 743222; calls by dose curve). The gist of the method:
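VDR-bla cells were plated 4 h at 37C/5% CO2, then exposed to compounds in DMSO for 16 h. After LiveBLAzer B/G FRET substrate addition and 2 h at room temperature, beta-lactamase reporter fluorescence was read.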

For assay [17] the target is unchanged. As to the kind of experiment: qHTS assay to identify small molecule antagonists of the vitamin D receptor (VDR) signaling pathway (AID 743223; active = well fitted inhibition curve with a large enough effect in the signal ratio in the repeat runs, not every such curve was filed as active; the % refers to the signal ratio). The gist of the method: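 Reporter line VDR-bla; stimulus 1alpha,25-(OH)2 vitamin D3, 3 nM final; compound co-addition, 16 h 37C/5% CO2; LiveBLAzer B/G substrate 2 h RT; fluorescence intensity.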
Assay [18] concerns the target Peroxisome proliferator-activated receptor gamma (Homo sapiens) (UniProt P37231). As to the kind of experiment: qHTS assay to identify small molecule antagonists of the peroxisome proliferator-activated receptor gamma (PPARg) signaling pathway (AID 743191; calls by dose curve; note: series mostly up to about 63 µM; nearly all actives have a fitted effect of over 30% in size). In outline:
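GeneBLAzer PPARg UAS-bla HEK293H cells carrying a UAS-driven beta-lactamase reporter were plated at 3000 cells/well, preincubated 5 h at 37C, then given compound for 17 h at 37C; LiveBLAzer B/G FRET substrate was read after 1 h at room temperature.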

Assay [19] deals with Bile acid receptor (Homo sapiens) (UniProt Q96RI1). As to the kind of experiment: qHTS assay to identify small molecule antagonists of the farnesoid-X-receptor (FXR) signaling pathway (AID 743217; active = well fitted inhibition curve with a large enough effect in the signal ratio in the repeat runs, not every such curve was filed as active; the % refers to the signal ratio). The gist of the method:
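FXR-UAS-bla HEK 293T cells pre-incubated 5 h at 37 °C, then exposed to compounds with chenodeoxycholic acid (50 uM final) for 16 h at 37 °C. Beta-lactamase reporter read by LiveBLAzer B/G FRET substrate fluorescence after 2 h at room temperature.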

Assay [20] has the same target. As to the kind of experiment: qHTS assay to identify small molecule agonists of the farnesoid-X-receptor (FXR) signaling pathway (AID 743220; active = well fitted activation curve with a large enough effect in the signal ratio in the repeat runs, not every such curve was filed as active; the % refers to the signal ratio). In outline:
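Beta-lactamase reporter under UAS control in GeneBLAzer FXR HEK 293T cells (5000/well) measured with LiveBLAzer FRET substrate after 2 h at room temperature. Compound exposure lasted 16 h at 37C.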

Inconclusive results are not listed. A number with no mark means an inactive call. Active and inactive are the calls of the source. Unless noted, calls come from the whole dose curve; as a rule, active = well fitted curve in the direction sought with a large enough effect in the repeat runs; inconclusive = weak or mixed curves; inactive = no such curve, though single readings can be large; an effect the other way counts as inactive or inconclusive.

Chain of Vitamin D3 receptor (Homo sapiens) (P11473 whole entry, looked up): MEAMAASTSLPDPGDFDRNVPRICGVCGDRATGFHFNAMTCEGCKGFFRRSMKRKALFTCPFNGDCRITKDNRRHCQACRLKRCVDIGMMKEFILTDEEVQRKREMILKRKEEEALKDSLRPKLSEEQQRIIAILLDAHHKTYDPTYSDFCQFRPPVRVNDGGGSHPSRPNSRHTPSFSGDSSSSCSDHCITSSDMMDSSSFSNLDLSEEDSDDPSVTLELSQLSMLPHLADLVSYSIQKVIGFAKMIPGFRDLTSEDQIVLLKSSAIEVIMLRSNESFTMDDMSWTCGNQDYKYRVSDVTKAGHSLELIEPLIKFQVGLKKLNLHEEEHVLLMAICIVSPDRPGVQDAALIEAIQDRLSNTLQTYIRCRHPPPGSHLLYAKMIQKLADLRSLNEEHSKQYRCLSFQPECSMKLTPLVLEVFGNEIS
Chain of Bile acid receptor (Homo sapiens) (Q96RI1 whole entry, looked up): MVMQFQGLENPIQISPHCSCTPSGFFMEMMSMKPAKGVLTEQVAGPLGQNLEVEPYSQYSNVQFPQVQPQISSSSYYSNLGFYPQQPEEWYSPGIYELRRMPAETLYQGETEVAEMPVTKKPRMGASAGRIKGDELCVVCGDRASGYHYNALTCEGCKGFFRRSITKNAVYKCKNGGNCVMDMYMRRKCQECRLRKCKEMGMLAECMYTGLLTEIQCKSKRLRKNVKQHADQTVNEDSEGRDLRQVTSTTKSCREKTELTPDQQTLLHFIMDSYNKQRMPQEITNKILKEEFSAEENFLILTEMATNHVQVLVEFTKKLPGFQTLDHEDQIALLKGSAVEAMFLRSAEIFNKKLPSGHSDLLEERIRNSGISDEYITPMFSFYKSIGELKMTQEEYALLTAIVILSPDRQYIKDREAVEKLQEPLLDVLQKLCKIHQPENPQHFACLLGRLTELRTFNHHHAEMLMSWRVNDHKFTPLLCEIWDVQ

On to `COc1ccnc(CS(=O)c2nc3cc(OC(F)F)ccc3[nH]2)c1OC` (centres undefined), for which the results for the Potency in assay [1] and in assay [4] were 3.35 µM (active) and 27.5 µM (active), respectively. Further, the Potency result in assay [2] was “inactive”. Further, the compound was classed as inactive in assay [3], in assay [5], in [6], in assay [7], in [8] and in assay [9]. Also, the result in assay [10], in assay [11], in assay [12], in assay [13] and in assay [14] was inactive.
On to `CCCO[Si](OCCC)(OCCC)OCCC`, for which the Potency entry in assay [1], in assay [2] and in [15] was “inactive” each time. The compound was called inactive in [3], in assay [6], in assay [7], in assay [8], in assay [9] and in assay [11]. Moreover, the outcome in assay [12], in assay [13], in [16], in assay [17] and in assay [14] was inactive.
In the case of `CCOC(=O)COC(=O)c1ccccc1C(=O)OCC`, the Potency result in [1], in assay [2] and in [18] was “inactive” throughout. For the same compound, the compound was classed as inactive in [5], in assay [6], in [7], in assay [8], in [9] and in assay [10]. The call in [11], in [12], in assay [13], in assay [16] and in [17] was inactive.
In the case of `C[N+]1(CC2COC(c3ccccc3)(c3ccccc3)O2)CCCCC1` (centres undefined), the Potency entry in [1], in [2] and in assay [4] was “inactive” each time. The result in [3], in assay [5], in assay [6], in assay [7], in assay [8] and in [9] was inactive. In addition, the compound was classed as inactive in [10], in [11], in assay [19], in assay [12], in assay [20] and in assay [13]. Further, in assay [14], the compound was classed as inactive.
As for `CCOC(=O)C1=NOC(c2ccccc2)(c2ccccc2)C1`, the Potency entry in [1], in [2] and in [18] was “inactive” each time. Besides, the call in assay [3], in assay [5], in assay [6], in [7], in assay [8] and in assay [9] was inactive. Also, the compound was classed as inactive in [10], in assay [19], in assay [20], in assay [13], in assay [17] and in assay [14].
Regarding `FB(F)F`, the Potency entry in assay [1], in assay [2] and in assay [15] was “inactive” throughout. The compound was classed as inactive in assay [3], in assay [5], in [6], in [8], in [9] and in assay [10]. In addition, the compound was called inactive in assay [19], in assay [13], in assay [16], in assay [17] and in [14].
As for `CC1CCC(CO)CC1` (centres undefined), the Potency result in assay [1], in [2] and in [4] was “inactive” each time. Besides, the result in [3], in assay [5], in assay [6], in [7], in assay [8] and in assay [9] was inactive. Besides, the result in [10], in assay [11], in [12], in assay [13], in assay [16] and in [17] was inactive.
In the case of `N[C@H](C(=O)O)[C@@H](O)c1ccc(O)c(O)c1`, the Potency entry in [1], in assay [2] and in assay [18] was “inactive” in each case. The result in [3], in [5], in assay [6], in assay [7], in assay [8] and in assay [9] was inactive. The outcome in assay [10], in assay [19], in assay [12], in assay [13], in assay [16] and in assay [17] was inactive.
In the case of `C[C@H]1[C@H](NC(=O)/C(=N/OC(C)(C)C(=O)O)c2csc(N)n2)C(=O)N1S(=O)(=O)O` (stereo in doubt), the Potency result in assay [1], in [2] and in assay [4] was “inactive” throughout. Moreover, the compound was called inactive in assay [3], in assay [5], in assay [6], in [7], in assay [8] and in assay [10]. For the same compound, the compound was called inactive in [19], in assay [12] and in [13].
